Of roughly 8,800 targets only a part is listed; those with a hit were picked by preference. About 0.5% of all pairs of compound and target were hits. Values without a mark were called inactive.
What was measured:
Experiment in all cases: log2 fold change, soluble protein after heating vs DMSO (PISA); higher = thermal stabilisation; K562 lysate, 10 uM; active = over 0.2 and 3.5 SD of the protein, either way, in both replicates (recomputed)
nilotinib = compound: Cc1cn(-c2cc(NC(=O)c3ccc(C)c(Nc4nccc(-c5cccnc5)n4)c3)cc(C(F)(F)F)c2)cn1 [nilotinib]
Summary of the method: (§1)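 Values give the log-two fold change in thermal stability against solvent controls, from duplicates. Crude K562 extract at 1 mg/mL protein, made by dounce homogenisation in PBS pH 7.4 with 1 mM MgCl2, was treated with 10 μM compound for 30 min. After 3 min heating across 48°C-58°C, aliquots were pooled, adjusted to 0.5% NP-40 at 4°C and centrifuged at 21,000xg for 90 min. The supernatant was measured by TMTpro 16plex LC-MS/MS with channel sums equalised.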

[1] = compound: Cc1nc(Nc2n[nH]c3c2CN(C(=O)N[C@H](CN(C)C)c2ccccc2)C3(C)C)c2sccc2n1
Summary of the method: as §1

dasatinib = compound: Cc1nc(Nc2ncc(C(=O)Nc3c(C)cccc3Cl)s2)cc(N2CCN(CCO)CC2)n1 [dasatinib]
Summary of the method: as §1

[2] = compound: Cc1ncc(-c2ccnc(Nc3ccc(S(C)(=O)=O)cc3)n2)n1C(C)C
Summary of the method: as §1

[3] = compound: Cn1cc(-c2ccc3c(c2)CCN3C(=O)Cc2cccc(C(F)(F)F)c2)c2c(N)ncnc21
Summary of the method: as §1

quisinostat = compound: Cn1cc(CNCC2CCN(c3ncc(C(=O)NO)cn3)CC2)c2ccccc21 [quisinostat]
Summary of the method: as §1

tipifarnib = compound: Cn1cncc1[C@@](N)(c1ccc(Cl)cc1)c1ccc2c(c1)c(-c1cccc(Cl)c1)cc(=O)n2C [tipifarnib]
Summary of the method: as §1

[4] = compound: NC(=O)Nc1cc(-c2cccc(F)c2)sc1C(=O)N[C@H]1CCCNC1
Summary of the method: as §1

[5] = compound: NC(=O)c1cnc(N[C@@H]2CCCC[C@@H]2N)nc1Nc1cccc(-n2nccn2)c1
Summary of the method: as §1

[6] = compound: NC1(c2ccc(-c3nc4ccn5c(=O)[nH]nc5c4cc3-c3ccccc3)cc2)CCC1
Summary of the method: as §1

[7] = compound: NCC(=O)Nc1ccc(-n2nc(C(F)(F)F)cc2-c2ccc3c(ccc4ccccc43)c2)cc1
Summary of the method: as §1

vorinostat = compound: O=C(CCCCCCC(=O)Nc1ccccc1)NO [vorinostat]
Summary of the method: as §1

silmitasertib = compound: O=C(O)c1ccc2c(c1)nc(Nc1cccc(Cl)c1)c1ccncc12 [silmitasertib]
Summary of the method: as §1

[8] = compound: O=C1NC(=O)C(c2cnc3ccccn23)=C1c1cn2c3c(cc(F)cc13)CN(C(=O)N1CCCCC1)CC2
Summary of the method: as §1

entospletinib = compound: c1cn2cc(-c3ccc4cn[nH]c4c3)nc(Nc3ccc(N4CCOCC4)cc3)c2n1 [entospletinib]
Summary of the method: as §1

Chain of UniProt O75843 (O75843 whole entry, looked up): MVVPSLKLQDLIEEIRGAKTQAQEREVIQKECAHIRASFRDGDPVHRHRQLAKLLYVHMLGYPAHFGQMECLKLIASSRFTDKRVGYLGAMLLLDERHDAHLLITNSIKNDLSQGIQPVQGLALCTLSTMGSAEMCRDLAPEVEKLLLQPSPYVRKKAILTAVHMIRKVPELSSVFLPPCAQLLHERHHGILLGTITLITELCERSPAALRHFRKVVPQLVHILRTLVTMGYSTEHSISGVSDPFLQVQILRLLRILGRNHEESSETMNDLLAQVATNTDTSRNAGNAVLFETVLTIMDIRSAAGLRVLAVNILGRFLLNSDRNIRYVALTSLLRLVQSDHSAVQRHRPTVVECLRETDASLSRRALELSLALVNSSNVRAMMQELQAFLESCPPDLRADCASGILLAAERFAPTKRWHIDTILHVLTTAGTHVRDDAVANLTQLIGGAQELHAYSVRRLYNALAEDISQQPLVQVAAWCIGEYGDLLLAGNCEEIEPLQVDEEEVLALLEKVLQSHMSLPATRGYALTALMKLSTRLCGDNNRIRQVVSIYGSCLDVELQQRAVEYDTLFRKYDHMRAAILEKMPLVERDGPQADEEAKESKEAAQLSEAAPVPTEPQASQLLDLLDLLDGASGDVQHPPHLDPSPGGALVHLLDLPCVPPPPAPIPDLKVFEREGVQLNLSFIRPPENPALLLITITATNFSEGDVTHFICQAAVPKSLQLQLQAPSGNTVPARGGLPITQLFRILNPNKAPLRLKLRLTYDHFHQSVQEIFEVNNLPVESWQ
Chain of UniProt P08243 (P08243 whole entry, looked up): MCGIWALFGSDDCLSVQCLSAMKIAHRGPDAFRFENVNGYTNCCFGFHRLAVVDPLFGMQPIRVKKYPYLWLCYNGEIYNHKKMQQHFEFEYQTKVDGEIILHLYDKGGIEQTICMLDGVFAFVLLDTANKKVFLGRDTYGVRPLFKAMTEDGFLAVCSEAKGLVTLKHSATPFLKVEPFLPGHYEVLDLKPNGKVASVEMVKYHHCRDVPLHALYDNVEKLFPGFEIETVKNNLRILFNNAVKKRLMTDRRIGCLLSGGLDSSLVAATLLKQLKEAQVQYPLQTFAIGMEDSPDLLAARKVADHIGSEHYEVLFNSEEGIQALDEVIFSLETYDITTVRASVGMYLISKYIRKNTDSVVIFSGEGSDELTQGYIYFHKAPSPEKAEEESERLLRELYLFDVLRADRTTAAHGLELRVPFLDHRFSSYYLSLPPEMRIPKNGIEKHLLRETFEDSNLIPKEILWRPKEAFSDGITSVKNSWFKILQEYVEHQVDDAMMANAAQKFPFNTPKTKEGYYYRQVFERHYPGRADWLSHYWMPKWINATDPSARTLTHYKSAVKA
Chain of UniProt Q9UHB7 (Q9UHB7 whole entry, looked up): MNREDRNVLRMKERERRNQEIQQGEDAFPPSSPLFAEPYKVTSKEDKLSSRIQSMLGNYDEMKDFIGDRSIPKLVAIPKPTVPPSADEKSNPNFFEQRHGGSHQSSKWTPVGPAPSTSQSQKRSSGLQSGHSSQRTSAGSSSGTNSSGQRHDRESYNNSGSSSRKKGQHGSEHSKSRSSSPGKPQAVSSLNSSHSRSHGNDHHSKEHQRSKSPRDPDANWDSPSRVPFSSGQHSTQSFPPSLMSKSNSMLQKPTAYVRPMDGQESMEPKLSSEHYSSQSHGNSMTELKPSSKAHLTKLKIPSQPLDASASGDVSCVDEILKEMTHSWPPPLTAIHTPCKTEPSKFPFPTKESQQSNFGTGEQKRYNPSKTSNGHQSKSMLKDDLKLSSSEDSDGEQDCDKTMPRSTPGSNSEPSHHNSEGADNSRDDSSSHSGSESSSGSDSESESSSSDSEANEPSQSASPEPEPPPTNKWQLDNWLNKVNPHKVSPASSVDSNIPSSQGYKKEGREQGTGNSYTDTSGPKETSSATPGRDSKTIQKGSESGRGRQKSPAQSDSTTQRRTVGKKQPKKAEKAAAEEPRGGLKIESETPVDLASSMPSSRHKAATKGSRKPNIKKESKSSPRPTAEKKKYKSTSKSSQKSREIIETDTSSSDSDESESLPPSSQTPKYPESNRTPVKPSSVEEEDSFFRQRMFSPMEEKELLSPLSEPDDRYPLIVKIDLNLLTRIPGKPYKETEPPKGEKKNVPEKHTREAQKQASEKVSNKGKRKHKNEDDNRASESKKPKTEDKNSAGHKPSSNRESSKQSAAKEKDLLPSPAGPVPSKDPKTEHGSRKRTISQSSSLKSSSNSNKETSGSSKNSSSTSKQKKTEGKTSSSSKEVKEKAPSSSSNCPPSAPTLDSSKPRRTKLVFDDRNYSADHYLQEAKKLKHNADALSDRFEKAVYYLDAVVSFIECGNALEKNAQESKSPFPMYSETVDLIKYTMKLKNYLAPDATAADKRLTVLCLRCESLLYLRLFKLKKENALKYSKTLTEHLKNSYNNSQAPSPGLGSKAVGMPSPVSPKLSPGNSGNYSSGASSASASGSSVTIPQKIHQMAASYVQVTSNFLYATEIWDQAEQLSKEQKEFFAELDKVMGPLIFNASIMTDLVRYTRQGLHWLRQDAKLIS
Chain of UniProt P27144 (P27144 whole entry, looked up): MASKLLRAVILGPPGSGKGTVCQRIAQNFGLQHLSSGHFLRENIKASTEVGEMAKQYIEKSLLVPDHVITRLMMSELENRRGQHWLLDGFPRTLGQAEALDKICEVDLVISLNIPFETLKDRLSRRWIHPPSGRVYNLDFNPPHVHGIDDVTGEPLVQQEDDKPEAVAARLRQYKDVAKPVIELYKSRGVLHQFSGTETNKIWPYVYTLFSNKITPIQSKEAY
Chain of UniProt Q6NXE6 (Q6NXE6 whole entry, looked up): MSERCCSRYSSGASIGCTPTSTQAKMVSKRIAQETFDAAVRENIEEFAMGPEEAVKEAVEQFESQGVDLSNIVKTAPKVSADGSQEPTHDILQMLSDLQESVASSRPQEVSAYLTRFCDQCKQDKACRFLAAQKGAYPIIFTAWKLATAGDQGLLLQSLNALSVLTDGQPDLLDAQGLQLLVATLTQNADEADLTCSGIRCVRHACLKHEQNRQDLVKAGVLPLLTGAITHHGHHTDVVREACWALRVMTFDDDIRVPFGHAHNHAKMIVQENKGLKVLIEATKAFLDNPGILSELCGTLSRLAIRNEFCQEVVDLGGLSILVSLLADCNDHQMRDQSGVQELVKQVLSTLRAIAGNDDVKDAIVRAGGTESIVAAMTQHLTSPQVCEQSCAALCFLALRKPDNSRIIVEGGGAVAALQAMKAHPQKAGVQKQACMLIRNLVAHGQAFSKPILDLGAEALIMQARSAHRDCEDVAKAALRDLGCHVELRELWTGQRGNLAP
Chain of UniProt Q6NXT1 (Q6NXT1 whole entry, looked up): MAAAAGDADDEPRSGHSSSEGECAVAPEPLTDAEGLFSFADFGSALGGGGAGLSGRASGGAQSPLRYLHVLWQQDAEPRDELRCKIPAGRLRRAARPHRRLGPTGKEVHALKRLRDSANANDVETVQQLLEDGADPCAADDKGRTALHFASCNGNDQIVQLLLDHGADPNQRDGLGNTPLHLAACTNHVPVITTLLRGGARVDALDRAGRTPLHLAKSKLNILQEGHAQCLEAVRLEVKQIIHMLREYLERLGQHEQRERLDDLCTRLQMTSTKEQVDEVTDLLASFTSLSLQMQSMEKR
Chain of UniProt Q8IZP0 (Q8IZP0 whole entry, looked up): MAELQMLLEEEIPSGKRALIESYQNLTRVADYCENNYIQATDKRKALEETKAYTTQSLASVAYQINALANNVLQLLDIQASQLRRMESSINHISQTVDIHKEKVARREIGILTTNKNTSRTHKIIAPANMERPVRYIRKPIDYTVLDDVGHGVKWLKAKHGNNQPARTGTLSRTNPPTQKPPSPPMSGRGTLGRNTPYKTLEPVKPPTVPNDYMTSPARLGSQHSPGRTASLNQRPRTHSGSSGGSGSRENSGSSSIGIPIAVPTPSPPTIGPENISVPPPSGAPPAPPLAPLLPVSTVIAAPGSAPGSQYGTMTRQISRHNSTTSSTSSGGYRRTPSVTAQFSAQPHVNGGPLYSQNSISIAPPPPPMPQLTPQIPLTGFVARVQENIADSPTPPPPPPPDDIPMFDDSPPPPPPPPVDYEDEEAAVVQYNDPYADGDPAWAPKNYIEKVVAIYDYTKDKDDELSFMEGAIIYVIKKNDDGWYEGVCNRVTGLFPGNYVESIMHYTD
Chain of UniProt Q01432 (Q01432 whole entry, looked up): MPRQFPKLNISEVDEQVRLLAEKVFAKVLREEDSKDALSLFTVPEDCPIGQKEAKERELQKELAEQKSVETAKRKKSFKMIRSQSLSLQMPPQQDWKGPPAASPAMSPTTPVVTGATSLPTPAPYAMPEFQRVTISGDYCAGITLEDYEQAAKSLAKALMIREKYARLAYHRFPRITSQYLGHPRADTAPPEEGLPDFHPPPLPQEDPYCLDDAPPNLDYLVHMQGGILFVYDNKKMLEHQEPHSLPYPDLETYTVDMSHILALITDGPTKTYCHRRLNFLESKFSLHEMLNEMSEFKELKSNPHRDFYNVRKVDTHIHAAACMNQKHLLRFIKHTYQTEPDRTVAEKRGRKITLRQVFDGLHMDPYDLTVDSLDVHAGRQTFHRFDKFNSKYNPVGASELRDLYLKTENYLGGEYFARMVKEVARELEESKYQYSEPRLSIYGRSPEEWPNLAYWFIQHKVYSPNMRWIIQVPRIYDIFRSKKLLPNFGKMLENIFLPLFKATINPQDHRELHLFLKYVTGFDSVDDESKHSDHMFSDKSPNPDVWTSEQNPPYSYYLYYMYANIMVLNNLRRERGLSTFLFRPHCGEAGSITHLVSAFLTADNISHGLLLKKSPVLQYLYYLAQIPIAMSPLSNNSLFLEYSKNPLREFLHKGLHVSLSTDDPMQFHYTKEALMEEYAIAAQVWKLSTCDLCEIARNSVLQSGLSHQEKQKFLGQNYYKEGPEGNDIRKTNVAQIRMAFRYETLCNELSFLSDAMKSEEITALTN

Row | Target | log2 fold change (nilotinib) | log2 fold change [1] | log2 fold change (dasatinib) | log2 fold change [2] | log2 fold change [3] | log2 fold change (quisinostat) | log2 fold change (tipifarnib) | log2 fold change [4] | log2 fold change [5] | log2 fold change [6] | log2 fold change [7] | log2 fold change (vorinostat) | log2 fold change (silmitasertib) | log2 fold change [8] | log2 fold change (entospletinib)
1 | ABI1 isoform 9 (UniProt Q8IZP0) | -0.006 | -0.004 | -0.001 | -0.02 | -0.016 | 0.003 | -0.01 | -0.023 | 0.003 | 0.032 | 0.046 | 0.026 | -0.025 | 0.03 | 0.018
2 | ACADM isoform 2 (UniProt P11310) | -0.031 | -0.008 | -0.041 | -0.009 | 0.001 | 0.009 | -0.021 | -0.027 | -0.033 | -0.091 | -0.015 | 0.344 (active) | -0.015 | 0.023 | 0.016
3 | ACACA isoform 4 (UniProt Q13085) | -0.032 | 0.004 | -0.037 | 0.028 | 0.043 | -0.024 | 0.081 | 0.03 | 0.01 | -0.019 | -0.003 | -0.449 (active) | 0.016 | -0.003 | 0.027
4 | AMPD3 isoform 4 (UniProt Q01432) | -0.002 | 0.027 | 0.014 | -0.021 | -0.013 | 0.038 | 0.032 | -0.012 | -0.017 | 0.012 | -0.038 | 0.256 (active) | -0.005 | -0.021 | 0.018
5 | ARMC6 (UniProt Q6NXE6) | -0.001 | -0.006 | -0.055 | -0.017 | 0.013 | -0.057 | 0 | 0.094 | 0.017 | -0.031 | -0.011 | -0.422 (active) | 0.02 | -0.006 | 0.011
6 | AP4B1 (UniProt Q9Y6B7) | 0.023 | 0.011 | 0.032 | -0.013 | 0.027 | 0.018 | -0.051 | 0.1 | 0.028 | 0.007 | 0.08 | -0.286 (active) | 0.037 | -0.051 | 0.022
7 | AKR1C2 (UniProt P52895) | 0.02 | -0.031 | -0.006 | -0.009 | -0.045 | -0.043 | 0 | 0.019 | -0.039 | -0.034 | -0.008 | 0.504 (active) | -0.011 | 0.052 | -0.014
8 | AK4 (UniProt P27144) | -0.006 | 0.003 | -0.04 | 0.042 | 0.04 | -0.012 | 0.001 | 0.018 | -0.023 | -0.012 | -0.051 | 0.037 | -0.008 | -0.016 | -0.02
9 | ARHGEF1 (UniProt M0QZR4) | 0.009 | -0.031 | -0.058 | -0.016 | 0.022 | -0.02 | 0.01 | 0.015 | 0.017 | -0.015 | 0.019 | -0.392 (active) | 0.023 | 0.004 | 0.003
10 | ARGLU1 (UniProt Q9NWB6) | -0.012 | -0.007 | 0.058 | -0.018 | 0.096 | 0.022 | -0.043 | -0.133 | -0.012 | 0.016 | 0.01 | 0.116 | 0.008 | -0.067 | -0.054
11 | ACAA1 (UniProt P09110) | 0.035 | -0.019 | 0.014 | -0.007 | -0.027 | -0.026 | 0.011 | -0.001 | -0.016 | 0.009 | -0.005 | -0.332 (active) | -0.039 | 0.033 | 0.038
12 | ASNS (UniProt P08243) | -0.004 | -0.008 | -0.039 | -0.018 | 0.025 | 0.027 | 0.017 | 0.027 | -0.01 | -0.028 | 0.006 | -0.373 (active) | -0.01 | -0.008 | 0.029
13 | AFF4 (UniProt Q9UHB7) | -0.039 | -0.068 | 0.005 | 0.012 | 0.023 | 0.02 | 0.065 | 0.032 | -0.026 | 0.022 | -0.119 | 0.078 | -0.04 | -0.031 | -0.088
14 | ABHD17A isoform 2 (UniProt Q96GS6) | 0.062 | 0.038 | -0.141 | 0.096 | 0.017 | -0.09 | 0.097 | -0.007 | 0.008 | 0.007 | 0.001 | 0.363 (active) | -0.059 | -0.025 | 0.043
15 | AP1G2 (UniProt O75843) | -0.013 | -0.046 | -0.081 | -0.019 | 0.048 | -0.006 | 0.063 | 0.005 | -0.012 | -0.125 | 0.071 | -0.31 (active) | -0.03 | 0.008 | 0.018
16 | ABCD3 (UniProt P28288) | 0.019 | 0.093 | -0.063 | -0.184 | 0.031 | 0.074 | -0.025 | 0.016 | -0.054 | 0.087 | -0.019 | -0.164 | 0.113 | -0.08 | 0.034
17 | ANKRD54 (UniProt Q6NXT1) | 0.053 | -0.003 | -0.013 | 0.05 | -0.018 | -0.024 | 0.019 | -0.013 | 0 | 0.04 | 0.023 | -0.245 (active) | 0.007 | -0.076 | -0.006
18 | ACOX1 isoform 2 (UniProt Q15067) | 0.104 | 0.005 | 0.065 | -0.011 | 0.019 | 0 | -0.042 | -0.018 | -0.039 | 0 | 0.009 | 0.09 | 0.009 | 0.04 | -0.012
19 | ACAT1 (UniProt P24752) | 0.028 | -0.021 | 0.015 | 0.019 | -0.029 | -0.006 | 0.044 | -0.001 | -0.005 | 0.021 | 0.011 | -1.05 (active) | -0.037 | -0.014 | 0.018
20 | AK2 (UniProt P54819) | 0.003 | -0.006 | 0.079 | -0.013 | -0.022 | 0.024 | 0.007 | -0.066 | 0.013 | 0.004 | 0.024 | 0.159 | 0.007 | -0.005 | 0.012
21 | AKR1C3 (UniProt P42330) | -0.007 | 0.046 | 0.209 | -0.079 | -0.038 | -0.055 | 0.04 | 0.036 | -0.059 | -0.013 | -0.009 | 0.546 (active) | 0.044 | 0.009 | 0.059
